# Assays:
# MRCKB = test system: T1, MRCKB
# T1 construct: gene CDC42BPB
# NIK = test system: T2, NIK
# T2 construct: gene MAP3K14
# NIM1 = test system: T3, NIM1
# T3 construct: gene MGC42105
# OSR1 = test system: T4, OSR1
# T4 construct: gene OXSR1
# 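Also: kd values determined as follow-up on hits from a single-replicate KINOMEscan panel screen.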
compound,measurement,setting,value
C[C@@H]1CCN(C(=O)CO)C[C@@H]1N(C)c1ncnc2[nH]ccc12,Kd,MRCKB,> 10 µM
same,Kd,NLK,> 10 µM
O=C(Nc1n[nH]c2nc(-c3ccco3)c(Br)cc12)c1ccc(CN2CCCC2)cc1.O=C(O)[C@H](O)[C@@H](O)C(=O)O [SB-742352],Kd,MYLK2,0.12 µM
same,Kd,MYLK,1.3 µM
Nc1nc(-c2cccnc2)c(-c2ccnc3ccccc23)s1 [GW684083],Kd,MYLK4,0.49 µM
CN1c2ccc(-c3ccc(C(=O)NCCO)cc3)cc2-c2[nH]ncc2S1(=O)=O,Kd,MYLK,0.48 µM
COC(=O)c1c(-c2ccccc2)c2cc(Cl)ccc2c(=O)n1Cc1ccc(S(C)(=O)=O)cc1,Kd,NEK2,> 10 µM
CNc1nccc(-c2c(-c3ccc(F)cc3)ncn2CCCN2CCOCC2)n1 [SB-222516],Kd,NEK5,> 10 µM
same,Kd,PAK2,> 10 µM
CS(=O)(=O)CCNCc1ccc(-c2ccc3ncnc(Nc4ccc(OCc5ccccc5)c(Cl)c4)c3c2)o1.Cl [GW574783],Kd,NIK,> 10 µM
CC(=O)Nc1n[nH]c2ncc(-c3ccccc3)cc12 [SB-548492],Kd,NIM1,> 10 µM
CNc1nccc(-c2c(-c3ccc(F)cc3)ncn2C2CCN(C)CC2)n1 [SB-222903],Kd,NLK,0.13 µM
CCCc1ccc(S(=O)(=O)NC2CCN(c3ccnc(Nc4ccc(OC)cc4)n3)C2)cc1 (centres unmarked) [GSK1379737],Kd,OSR1,> 10 µM
same,Kd,PAK3,> 10 µM
Oc1ccc2ncnc(Nc3ccc(OCc4ccccc4)cc3)c2c1 [GI262866],Kd,PAK3,> 10 µM
c1ccc(-c2ccc3c(-c4ccnc(Nc5ccc6c(c5)OCCO6)n4)cnn3n2)cc1 [GW818941],Kd,PAK6,> 10 µM
Cc1ccc(C)c(NC(=O)NCCNc2ccnc(Nc3ccc(F)cc3)n2)c1 [GSK1379878],Kd,PAK6,> 10 µM

# Reference: publication PMC5540273 (PLoS ONE, 2017)
